# In PubChem BioAssay (NCATS):
# Several values for one entry are separate records, joined by “and”; a condition that tells them apart may be missing. Equal values may be shown once. Inconclusive results are not listed. For some assays here: Entries with a potency or affinity are not part of this list. The source holds several records for some structures; these can differ, active in one and inactive in another. Activity calls are given as the source filed them.
# How the values were obtained:
# [1] = qHTS Assay for Identifying Gametocytocidal Compounds (AID 743244; active means well fitted curve in the direction sought with a large enough effect; further: potency means the concentration at half of the fitted maximal effect;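 on max response: on the % scale 0 is the no-effect control and ±100 the full control effect; actives lower the fluorescent signal which means gametocytes are killed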); conditions: P. falciparum 3D7 stage III-V gametocytes, alamarBlue, 72 h; max response: stronger effect = lower value
# How it was run: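 P. falciparum 3D7 stage III–V gametocytes (20,000 cells/well) were exposed to compounds for 72 h at 37 °C, 5% CO2. AlamarBlue was then added for 24 h; decreased resorufin fluorescence (Ex 525/Em 598 nm) indicated loss of viability.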
# [2] = Ebola virus entry assay, green fluorescence channel
# [3] = Ebola virus entry assay, blue channel fluorescence
# [4] = Ebola virus entry assay, green fluorescence channel; remark: listed apart in the source
# [5] = Ebola virus entry assay, ratio channel readout
# [6] = Ebola virus entry assay, blue channel fluorescence; remark: listed apart in the source
# [7] = Ebola virus entry assay, ratio channel
# [8] = Ebola virus entry assay, reporter ratio channel; AC50: Channel type: primary unless noted; outcome: Channel type: primary unless noted
# [9] = Ebola virus entry assay, blue channel (ratio component)
# [10] = qHTS profiling of the MIPE4 collection as inhibitors of Plasmodium falciparum (3D7) proliferation (AID 743344);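 further: scaled between DMSO vehicle wells and 0.29 µM artemisinin as full inhibition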; conditions: P. falciparum 3D7 in erythrocytes, SYBR Green DNA fluorescence, 72 h; at 28.5 µM (top of the series) unless noted
# How it was run: (§1)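 Parasite DNA was quantified by SYBR Green I fluorescence (ex 485, em 535 nm) after overnight lysis in saponin/Triton buffer at room temperature. Cultures at 0.3% parasitemia and 2.5% hematocrit were first exposed to compound for 72 h at 37 C; signals were normalised to artemisinin (0.29 uM) and vehicle wells.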
# [11] = qHTS profiling of the MIPE4 collection as inhibitors of Plasmodium falciparum (DD2) proliferation (AID 743345); conditions: P. falciparum Dd2 in erythrocytes, SYBR Green DNA, 72 h; at 28.5 µM (top of the series) unless noted
# How it was run: as §1
# [12] = qHTS profiling of the MIPE4 collection as inhibitors of Plasmodium falciparum (DD2) proliferation (Rep 2) (AID 743346); conditions: P. falciparum Dd2 in erythrocytes, SYBR Green DNA, 72 h; at 28.5 µM (top of the series) unless noted
# How it was run: as §1
# [13] = qHTS profiling of the MIPE4 collection as inhibitors of Plasmodium falciparum (HB3) proliferation (AID 743347);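 further: plate controls were DMSO vehicle wells for no effect and artemisinin wells for full effect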; conditions: P. falciparum HB3 in erythrocytes, SYBR Green DNA, 72 h; at 28.5 µM (top of the series) unless noted
# How it was run: as §1
# Wherever efficacy is given: 0% is about no effect.
smiles,measurement,setting,value
CN(C)C(=O)C(CCN1CCC(O)(c2ccc(Cl)cc2)CC1)(c1ccccc1)c1ccccc1,Potency,[1],11.2 µM (active) and 1.26 µM (active)
same,efficacy,[2],-226% (inactive)
same,AC50,[3],11.2 µM (active)
same,outcome,[4],inactive
same,outcome,[5],inactive
same,AC50,[6],3.16 µM (active)
same,AC50,[7],2.51 µM (active)
same,AC50,[8],2.51 µM (active)
CC[C@]1(O)C[C@H]2CN(CCc3c([nH]c4ccccc34)[C@@](C(=O)OC)(c3cc4c(cc3OC)N(C=O)[C@H]3[C@@](O)(C(=O)OC)[C@H](OC(C)=O)[C@]5(CC)C=CCN6CC[C@]43[C@@H]65)C2)C1,efficacy,[2],37.5% (inactive)
same,outcome,[3],inactive
same,outcome,[4],inactive
same,outcome,[5],inactive
same,AC50,[6],0.282 µM (active)
same,outcome,[7],inactive
same,outcome,[8],inactive [Channel type: confirmation]
same,outcome,[9],inactive
CC(N)C12CC3CC(CC(C3)C1)C2 (centres undefined),efficacy,[2],56.9% (inactive)
same,outcome,[3],inactive
same,outcome,[4],inactive
same,outcome,[5],inactive
same,AC50,[6],28.2 µM (active)
same,AC50,[7],28.2 µM (active)
same,AC50,[8],28.2 µM (active)
COC(=O)Nc1nc2ccc(C(=O)c3ccccc3)cc2[nH]1,efficacy,[2],81.3% (inactive)
same,AC50,[3],5.62 µM (active)
same,outcome,[4],inactive
same,outcome,[5],inactive
same,AC50,[6],1.41 µM (active)
same,AC50,[7],1.26 µM (active)
same,AC50,[8],1.26 µM (active)
same,outcome,[9],inactive
COc1cc2c(c(OC)c1OC)-c1ccc(OC)c(=O)cc1[C@@H](NC(C)=O)CC2,"parasite growth, % of DMSO control",[10],34.7%
same,"parasite growth remaining, % of DMSO control (lower = more inhibition)",[11],78.8%
same,"parasite growth, % of control (lower = inhibition)",[12],42.5%
same,"growth, % of control",[13],35.4%
same,efficacy,[2],-81.3% (inactive)
same,AC50,[3],0.316 µM (active)
same,outcome,[4],inactive
same,AC50,[5],0.32 µM (active)
same,AC50,[6],22.4 µM (active)
same,AC50,[7],0.316 µM (active)
same,outcome,[8],inactive [Channel type: confirmation]
same,outcome,[9],inactive
OCCN(CCO)c1nc(N2CCCCC2)c2nc(N(CCO)CCO)nc(N3CCCCC3)c2n1,efficacy,[2],489% (inactive)
same,outcome,[3],inactive
same,AC50,[4],25.1 µM (active)
same,outcome,[5],inactive
same,outcome,[6],inactive
same,outcome,[7],inactive
same,outcome,[8],inactive
Cc1c(O)cccc1C(=O)N[C@@H](CSc1ccccc1)[C@H](O)CN1C[C@H]2CCCC[C@H]2C[C@H]1C(=O)NC(C)(C)C,efficacy,[2],83.4% (inactive)
same,outcome,[3],inactive
same,outcome,[4],inactive
same,outcome,[5],inactive
same,AC50,[6],39.8 µM (active)
same,outcome,[7],inactive
same,AC50,[8],39.8 µM (active)
CNCCCC1c2ccccc2C=Cc2ccccc21,efficacy,[2],60.1% (inactive)
same,AC50,[3],11.2 µM (active)
same,outcome,[4],inactive
same,AC50,[5],8.92 µM (active)
same,AC50,[6],10 µM (active)
same,AC50,[7],8.91 µM (active)
same,AC50,[8],8.91 µM (active)
COc1cc2c(cc1OC)C(=O)C(CC1CCN(Cc3ccccc3)CC1)C2 (centres undefined),efficacy,[2],108% (inactive)
same,outcome,[3],inactive
same,outcome,[4],inactive
same,outcome,[5],inactive
same,AC50,[6],35.5 µM (active)
same,AC50,[7],22.4 µM (active)
same,AC50,[8],22.4 µM (active)
CC(CN(C)C)CN1c2ccccc2CCc2ccccc21 (centres undefined),efficacy,[2],31.5% (inactive)
same,outcome,[3],inactive
same,outcome,[4],inactive
same,AC50,[5],14.1 µM (active)
same,AC50,[6],7.94 µM (active)
same,AC50,[7],6.31 µM (active)
same,AC50,[8],6.31 µM (active)
COc1cc2ncnc(Nc3ccc(F)c(Cl)c3)c2cc1OCCCN1CCOCC1,efficacy,[2],41.5% (inactive)
same,AC50,[3],15.8 µM (active)
same,outcome,[4],inactive
same,outcome,[5],inactive
same,AC50,[6],2.82 µM (active)
same,AC50,[7],2.51 µM (active)
same,AC50,[8],2.51 µM (active)
CC(C)NCC(O)COc1ccc(CCOCC2CC2)cc1 (centres undefined),efficacy,[2],65% (inactive)
same,outcome,[3],inactive
same,outcome,[4],inactive
same,outcome,[5],inactive
same,AC50,[6],14.1 µM (active)
same,AC50,[7],11.2 µM (active)
same,AC50,[8],11.2 µM (active)
CC[C@]1(O)C[C@@H]2CN(CCc3c([nH]c4ccccc34)[C@@](C(=O)OC)(c3cc4c(cc3OC)N(C)[C@H]3[C@@](O)(C(=O)OC)[C@H](OC(C)=O)[C@]5(CC)C=CCN6CC[C@]43[C@@H]65)C2)C1,efficacy,[2],-50.1% (inactive) and 54.6% (inactive)
same,AC50,[3],0.0009 µM (active)
same,outcome,[4],inactive
same,outcome,[5],inactive
same,AC50,[6],0.794 µM (active)
same,AC50,[7],1 µM (active) and 891 nM (active)
same,AC50,[8],1 µM (active) and 891 nM (active)
OCCN1CCN(CCCN2c3ccccc3Sc3ccc(Cl)cc32)CC1,efficacy,[2],88.4% (inactive)
same,AC50,[3],6.31 µM (active)
same,outcome,[4],inactive
same,AC50,[5],5.63 µM (active)
same,AC50,[6],2.82 µM (active)
same,AC50,[7],2.24 µM (active)
same,AC50,[8],2.24 µM (active)
CC/C(=C(\c1ccccc1)c1ccc(OCCN(C)C)cc1)c1ccccc1,efficacy,[2],-205% (inactive)
same,AC50,[3],1.12 µM (active)
same,outcome,[4],inactive
same,AC50,[5],1.26 µM (active)
same,AC50,[6],1.41 µM (active)
same,AC50,[7],1.12 µM (active)
same,AC50,[8],1.12 µM (active)
same,outcome,[8],inactive [Channel type: confirmation]
CCN(CC)CCCC(C)Nc1ccnc2cc(Cl)ccc12 (centres undefined),efficacy,[2],34.3% (inactive)
same,AC50,[3],3.98 µM (active)
same,outcome,[4],inactive
same,AC50,[5],2.82 µM (active)
same,AC50,[6],1.26 µM (active)
same,AC50,[7],1.12 µM (active)
same,AC50,[8],1.12 µM (active)
CN(C)CC/C=C1\c2ccccc2COc2ccccc21,efficacy,[2],117% (inactive)
same,outcome,[3],inactive
same,outcome,[4],inactive
same,outcome,[5],inactive
same,AC50,[6],20 µM (active)
same,AC50,[7],14.1 µM (active)
same,AC50,[8],14.1 µM (active)
CN1CCN(C2=Nc3ccccc3Oc3ccc(Cl)cc32)CC1,efficacy,[2],112% (inactive)
same,outcome,[3],inactive
same,outcome,[4],inactive
same,outcome,[5],inactive
same,AC50,[6],39.8 µM (active)
same,AC50,[7],31.6 µM (active)
same,AC50,[8],31.6 µM (active)
CC[C@@H]([C@H](C)O)n1ncn(-c2ccc(N3CCN(c4ccc(OC[C@@H]5CO[C@@](Cn6cncn6)(c6ccc(F)cc6F)C5)cc4)CC3)cc2)c1=O,efficacy,[2],27.6% (inactive)
same,AC50,[3],10 µM (active)
same,outcome,[4],inactive
same,outcome,[5],inactive
same,AC50,[6],4.47 µM (active)
same,AC50,[7],3.98 µM (active)
same,AC50,[8],3.98 µM (active)
CN(C)CCC=C1c2ccccc2C=Cc2ccccc21,efficacy,[2],108% (inactive)
same,outcome,[3],inactive
same,outcome,[4],inactive
same,outcome,[5],inactive
same,AC50,[6],11.2 µM (active)
same,AC50,[7],10 µM (active)
same,AC50,[8],10 µM (active)
O[C@@H](CNC[C@H](O)[C@H]1CCc2cc(F)ccc2O1)[C@@H]1CCc2cc(F)ccc2O1,efficacy,[2],-189% (inactive)
same,AC50,[3],11.2 µM (active)
same,outcome,[4],inactive
same,outcome,[5],inactive
same,AC50,[6],7.94 µM (active)
same,AC50,[7],3.55 µM (active)
same,AC50,[8],3.55 µM (active)
CCC(COC(=O)c1cc(OC)c(OC)c(OC)c1)(c1ccccc1)N(C)C (centres undefined),max response,[1],10.7% (inactive)
same,efficacy,[2],72.4% (inactive)
same,outcome,[3],inactive
same,outcome,[4],inactive
same,outcome,[5],inactive
same,outcome,[6],inactive
same,AC50,[7],17.8 µM (active)
same,AC50,[8],17.8 µM (active)
same,outcome,[9],inactive
CN1CCN(CCCN2c3ccccc3Sc3ccc(C(F)(F)F)cc32)CC1,efficacy,[2],-186% (inactive)
same,AC50,[3],7.08 µM (active)
same,outcome,[4],inactive
same,outcome,[5],inactive
same,AC50,[6],3.55 µM (active)
same,AC50,[7],2.82 µM (active)
same,outcome,[8],inactive [Channel type: confirmation]
OC(CCN1CCCC1)(c1ccccc1)C1CCCCC1 (centres undefined),efficacy,[2],120% (inactive)
same,outcome,[3],inactive
same,outcome,[4],inactive
same,outcome,[5],inactive
same,AC50,[6],25.1 µM (active)
same,AC50,[7],20 µM (active)
same,AC50,[8],20 µM (active)
